From PubChem BioAssay AID1159580 (chemical genetic matrix, 2015)
Values joined by “and” are separate entries in the source; they are usually repeats but may differ in a detail not shown here. Identical values can stand only once. Hit rate of the full screen: of about 5,500 compounds, about 2,000 (36%) were called active. Another 18% or so got no clear call; they are omitted. Rule as the data show it: active = normalized growth mostly below about 0.91 (no sharp cut-off); inconclusive = no clear call, values can overlap the other calls; inactive = mostly above about 0.92. This is one part of the list.

Assay: chemical genetic growth profiling, strain panel (AID 1159580);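 also: tested at 20 µM; growth read once vehicle control cultures reached saturation at 30 °C; 1 = growth at the plate median or of vehicle wells; lower values mean less growth of the strain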
Conditions: S. cerevisiae deletion strains, growth OD

Measured: normalized growth

COc1ccc2cc([C@H](C)CO)ccc2c1
inactive: locus YAL013W, strain DEP1, stronger effect = lower value 0.982 | locus YAL021C, strain ccr4, stronger effect = lower value 1.04 | locus YAL026C, strain drs2, stronger effect = lower value 1.01 | locus YAL030W, strain snc1, stronger effect = lower value 1 | locus YBL061C, strain skt5, stronger effect = lower value 1.01 | locus YBR009C, strain hhf1, stronger effect = lower value 1.01 | locus YBR021W, strain FUR4, stronger effect = lower value 1.02 | locus YBR023C, strain chs3, stronger effect = lower value 1.01 | locus YBR171W, strain sec66, stronger effect = lower value 1.01 | locus YBR229C, strain ROT2, stronger effect = lower value 0.947 | locus YBR231C, strain swc5, stronger effect = lower value 1.07 | locus YBR279W, strain paf1, stronger effect = lower value 1.01 | locus YCL011C, strain gbp2, stronger effect = lower value 1.01 | locus YCL016C, strain dcc1, stronger effect = lower value 1.01 | locus YCL029C, strain bik1, stronger effect = lower value 0.976 | locus YCL061C, strain MRC1, stronger effect = lower value 1.02 | locus YCL069W, strain vba3, stronger effect = lower value 1.01 | locus YCR088W, strain abp1, stronger effect = lower value 0.936 | locus YDL005C, strain med2, stronger effect = lower value 1.02 | locus YDL035C, strain GPR1, stronger effect = lower value 0.955 | locus YDL040C, strain nat1, stronger effect = lower value 1.01 | locus YDL074C, strain BRE1, stronger effect = lower value 0.996 | locus YDL101C, strain DUN1, stronger effect = lower value 0.989 | locus YDL134C, strain PPH21, stronger effect = lower value 0.98 | locus YDL185W, strain tfp1, stronger effect = lower value 0.962 | locus YDL192W, strain arf1, stronger effect = lower value 0.966 | locus YDR001C, strain nth1, stronger effect = lower value 1.01 | locus YDR069C, strain doa4, stronger effect = lower value 1.02 | locus YDR101C, strain arx1, stronger effect = lower value 0.976 | locus YDR137W, strain rgp1, stronger effect = lower value 1.03 | locus YDR150W, strain NUM1, stronger effect = lower value 0.974 | locus YDR159W, strain sac3, stronger effect = lower value 1 | locus YDR162C, strain NBP2, stronger effect = lower value 0.961 | locus YDR195W, strain ref2 1.04 | locus YDR297W, strain sur2, stronger effect = lower value 1.01 | locus YDR318W, strain mcm21, stronger effect = lower value 0.98 | locus YDR334W, strain swr1, stronger effect = lower value 1.03 | locus YDR335W, strain msn5, stronger effect = lower value 1.02 | locus YDR388W, stronger effect = lower value 0.983 | locus YDR392W, strain spt3, stronger effect = lower value 1.03 | locus YDR502C, strain sam2, stronger effect = lower value 0.95 | locus YEL003W, strain gim4, stronger effect = lower value 1.01 | locus YEL037C, strain rad23, stronger effect = lower value 1.01 | locus YEL061C, strain CIN8 (second series), stronger effect = lower value 1.01 | locus YEL061C, strain CIN8, stronger effect = lower value 0.987 | locus YER015W, strain faa2, stronger effect = lower value 1.01 | locus YER016W, strain bim1, stronger effect = lower value 1.01 | locus YER110C, stronger effect = lower value 0.954 | locus YER111C, strain swi4, stronger effect = lower value 1.02 | locus YER155C, strain BEM2 (second series), stronger effect = lower value 1.01 | locus YER155C, strain BEM2, stronger effect = lower value 1.01 | locus YER167W, strain BCK2, stronger effect = lower value 0.975 | locus YFR010W, strain ubp6, stronger effect = lower value 1.02 | locus YGL078C, strain dbp3, stronger effect = lower value 0.982 | locus YGL086W, strain mad1, stronger effect = lower value 0.984 | locus YGL167C, strain pmr1, stronger effect = lower value 1.01 | locus YGL173C, strain kem1, stronger effect = lower value 1 | locus YGL227W, strain vid30, stronger effect = lower value 1 | locus YGL240W, strain doc1, stronger effect = lower value 1.01 | locus YGL248W, strain PDE1, stronger effect = lower value 0.98 | locus YGL253W, strain hxk2, stronger effect = lower value 1.03 | locus YGR078C, strain PAC10, stronger effect = lower value 0.987 | locus YGR135W, strain pre9, stronger effect = lower value 0.949 | locus YGR229C, strain SMI1, stronger effect = lower value 0.979 | locus YGR252W, strain gcn5, stronger effect = lower value 0.894 | locus YHR013C, strain ard1, stronger effect = lower value 1.07 | locus YHR027C, strain rpn1, stronger effect = lower value 1.01 | locus YHR030C, strain SLT2, stronger effect = lower value 0.985 and 0.928 | locus YHR079C, strain IRE1 (second series), stronger effect = lower value 0.979 | locus YHR079C, strain IRE1, stronger effect = lower value 0.95 | locus YHR094C, strain hxt1, stronger effect = lower value 0.981 | locus YHR129C, strain ARP1, stronger effect = lower value 0.995 | locus YHR142W, strain chs7, stronger effect = lower value 1.02 | locus YHR200W, strain rpn10, stronger effect = lower value 0.973 | locus YIL066C, strain RNR3, stronger effect = lower value 0.969 | locus YIL073C, strain SPO22, stronger effect = lower value 0.954 | locus YIL125W, strain kgd1, stronger effect = lower value 0.974 | locus YIR030C, strain dcg1, stronger effect = lower value 0.975 | locus YJL092W, strain hpr5, stronger effect = lower value 1.01 | locus YJL095W, strain BCK1 (second series), stronger effect = lower value 1 | locus YJL095W, strain BCK1, stronger effect = lower value 0.996 and 0.935 | locus YJL115W, strain asf1, stronger effect = lower value 1.02 | locus YJL129C, strain trk1, stronger effect = lower value 1.02 | locus YJL134W, strain LCB3, stronger effect = lower value 0.984 | locus YJL154C, strain vps35, stronger effect = lower value 1.01 | locus YJL164C, strain tpk1, stronger effect = lower value 1.01 | locus YJL166W, strain qcr8, stronger effect = lower value 1.01 | locus YJL168C, strain set2, stronger effect = lower value 0.982 | locus YJL187C, strain SWE1 (second series), stronger effect = lower value 0.982 | locus YJL187C, strain SWE1, stronger effect = lower value 1.01 | locus YJR043C, strain POL32, stronger effect = lower value 0.994
